High-throughput results from PubChem.
Compounds with a hit are over-represented: about 1.6% of the library has one in this group of screens.
m5-HT2A agonist: mouse HTR2A agonism via beta-arrestin recruitment. P35363. CHO-K1 mHTR2A beta-arrestin complementation, luminescence; percent of 30 µM serotonin response. activation, % at 7.6 µM. 360,000 tested, 0.66% active. AID 624169;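 active = activation above a run cutoff, the mean activation of all tested compounds plus 3 SD, cut at about 14% in these data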;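 note: 0% = plate median of compound wells and 100% = 30 µM serotonin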
OPRM1-OPRD1 ag: OPRM1-OPRD1 heterodimerization agonism; activation, % at 9.3 µM; 340,000 tested, 0.3% active; P35372+P41143; cells, luminescence; in the data active = activation above about 18%;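 note: 0% = vehicle-treated cells and 100% = reference agonist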
Target sequence (P35372 whole entry, looked up): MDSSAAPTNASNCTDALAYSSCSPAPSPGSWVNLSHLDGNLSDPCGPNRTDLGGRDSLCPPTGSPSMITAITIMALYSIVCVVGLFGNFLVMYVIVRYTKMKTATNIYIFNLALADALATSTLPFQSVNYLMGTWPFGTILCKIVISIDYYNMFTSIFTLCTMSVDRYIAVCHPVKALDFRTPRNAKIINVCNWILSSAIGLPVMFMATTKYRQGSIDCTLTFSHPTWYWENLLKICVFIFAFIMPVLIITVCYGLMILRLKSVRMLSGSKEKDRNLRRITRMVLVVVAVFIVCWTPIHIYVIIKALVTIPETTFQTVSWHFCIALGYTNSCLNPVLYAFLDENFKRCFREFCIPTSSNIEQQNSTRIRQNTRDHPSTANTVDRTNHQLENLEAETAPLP
Target sequence (P41143 whole entry, looked up): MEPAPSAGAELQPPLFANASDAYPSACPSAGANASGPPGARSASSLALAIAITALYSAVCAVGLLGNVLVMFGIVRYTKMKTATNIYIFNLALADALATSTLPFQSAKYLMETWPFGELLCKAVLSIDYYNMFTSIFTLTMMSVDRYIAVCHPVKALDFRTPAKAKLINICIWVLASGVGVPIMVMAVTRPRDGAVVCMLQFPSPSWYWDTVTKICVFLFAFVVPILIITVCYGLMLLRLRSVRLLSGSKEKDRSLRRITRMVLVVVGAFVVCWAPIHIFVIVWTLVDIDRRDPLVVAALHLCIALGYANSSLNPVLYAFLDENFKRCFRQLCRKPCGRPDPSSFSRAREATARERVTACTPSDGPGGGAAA
HTR5A inv ctr: counter-screen for OPRM1-OPRD1 inverse agonists: human HTR5A inverse agonism. P47898. HTR5A cell line, luminescence. inhibition, % at 9.3 µM. 340,000 tested, 0.083% active; in the data active = inhibition mostly above about 23%, no sharp cut-off; inactive = mostly below about 18%;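 note: 0% = cells with DMSO and 100% = no-cell wells with DMSO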
HTR5A ag: counter-screen for OPRM1-OPRD1 agonists: human HTR5A agonism | HTR5A agonist assay, luminescence, cell-based | activation, % at 9.3 µM | 340,000 tested, 0.61% active; in the data active = activation mostly above about 9.5%, no sharp cut-off; inactive = mostly below about 7.6%;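 note: 0% = cells with vehicle only and 100% = reference agonist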
MOR-DOR inv ag: inverse agonists of human mu-delta opioid receptor heterodimerization; AID 504357; inhibition, % at 9.3 µM; P35372+P41143; 340,000 tested, 0.21% active; cell-based MOR-DOR heterodimer luminescence, inverse agonism; in the data active = inhibition above about 22%, passing the limit was not always enough;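 note: 0% = cells with DMSO and 100% = wells without cells with DMSO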
MOR ag counter: activates human mu opioid receptor in HTR2A counterscreen. shares compounds with m5-HT2A agonist. U2OS OPRM1 beta-arrestin PathHunter, luminescence; DMSO 0%, DAMGO 9.3 µM 100%. activation, % at 9.3 µM. 2,300 tested, 5.3% active;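 active = mean activation above the mean of DMSO-only wells plus 3 SD, cut at about 0.5% in these data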
HTR2A ag conf: mouse HTR2A agonism confirmed. shares compounds with m5-HT2A agonist. CHO-K1 PathHunter beta-arrestin recruitment, luminescence; DMSO 0%, 30 µM serotonin 100%. activation, % at 7.6 µM. 2,300 tested, 19% active;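 active = mean activation across triplicates above the hit threshold derived in the original primary screen, cut at about 15% in these data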
Numbers without * were called inactive; x = no result shown.

SMILES	m5-HT2A agonist	OPRM1-OPRD1 ag	HTR5A inv ctr	HTR5A ag	MOR-DOR inv ag	MOR ag counter	HTR2A ag conf
Cc1ccc(N(CC(=O)NC2CCCC2)C(=O)c2c(C)noc2C)cc1C	15.0*	-1.8	-24.4	0.2	10.3	-0.3	-1.3
O=c1cc(-c2ccc(C(F)(F)F)cc2)oc2ccccc12	16.1*	0.2	-30.3	10.3	-1.4	-0.1	-3.6
CC(C)CN(C(=O)CSc1nncn1-c1ccccc1)c1c(N)n(CC(C)C)c(=O)[nH]c1=O	15.7*	-1.3	6.6	-2.4	6.6	-0.6	0.0
CN(C)CCN1CCN(C2CN(Cc3cn(Cc4ccccc4)nn3)S(=O)(=O)C2)CC1 (stereo not drawn)	19.6*	x	x	x	x	-0.7	-2.5
c1ccc(COc2ccc(Nc3ncnc4nc[nH]c34)cc2)cc1	16.8*	0.5	-38.1	13.6	-2.5	-0.6	-7.2
Cc1ccc(-n2nnc3c(=O)n(CC(=O)N4CCOCC4)cnc32)cc1	-1.1	-1.8	2.3	-1.5	9.8	x	x
COc1ccccc1NS(=O)(=O)c1cccc(C(=O)NNC(=O)c2ccc(O)c(Cl)c2)c1	15.8*	-2.2	17.3	-6.4	11.4	-0.5	-3.0
CN(C)/C=C1/N=C(c2ccccc2)OC1=O	-2.4	-0.7	-6.5	1.8	3.1	x	x
O=C(NCCCNC(=O)c1ccccn1)c1ccc(Br)cc1	1.5	-1.9	7.8	6.0	9.8	x	x
CN1C(=O)C(CC(=O)NC2CCCCC2)SC1=Nc1ccccc1 (stereo not drawn)	22.8*	-2.2	-0.3	0.1	14.5	-0.6	-3.3
CCN1C(=O)[C@H]2[C@@H](c3ccc(OC)cc3)N3C(=O)CN(CC4CC4)C(=O)[C@@]3(C)[C@H]2C1=O	20.8*	-3.1	-42.6	-0.4	16.8	-0.3	-1.6
CC(C)C(=O)N1CCC1(C)C(=O)Nc1nc2ccccc2[nH]1 (stereo not drawn)	1.5	x	x	x	x	x	x
COc1ccccc1C(=O)NCCN1CCN(c2ccccc2)CC1	14.5*	-0.3	-0.6	0.2	1.5	-0.6	69.5*
CCCCCCn1cc(CN2CC(N3CCCC3)CS2(=O)=O)nn1 (stereo not drawn)	20.3*	x	x	x	x	-0.6	-4.3
C[C@@H]1COc2cccc(N3CCC[C@@H]3CO)c2S(=O)(=O)N1	1.7	x	x	x	x	x	x
CCOC(=O)[C@]12CCCC=C1N(Cc1ccc3c(c1)OCO3)C(=O)[C@H](CC(=O)NCc1ccc(C)o1)C2	3.5	x	x	x	x	x	x
COc1ccc(NC(=O)CNS(=O)(=O)c2cccs2)cc1	24.4*	-2.1	-7.2	1.2	11.9	-0.5	-0.7
CCN(C1CCCCC1)S(=O)(=O)CCNC(=O)c1ccc(OC)cc1	1.8	x	x	x	x	x	x
COc1ccc(OC)c(CN2CCN(C(=O)c3cccc(S(=O)(=O)Nc4ccc(C)cc4)c3)CC2)c1	7.2	1.1	1.1	-0.4	-7.2	x	x
Cc1nc2ccc(NS(=O)(=O)c3ccc(F)cc3F)cc2s1	21.8*	-3.1	-1.6	0.5	12.2	-0.4	-3.1
COc1cccc(C2C=C(c3ccc(Br)s3)Nc3ncnn32)c1OC (stereo not drawn)	0.0	-3.1	15.9	1.7	17.8	x	x
CCN(C[C@H]1N[C@@](C)(C(=O)OC)[C@H]2C(=O)N(C)C(=O)[C@@H]12)C(=O)Nc1ccc(Cl)cc1	37.0*	-1.4	-2.2	0.6	6.4	-0.1	-0.6
CCN(C)C1CN(Cc2cn(Cc3cccc(Cl)c3)nn2)S(=O)(=O)C1 (stereo not drawn)	-1.7	x	x	x	x	x	x
CC(C)NC(=O)C1(C)CCN1C(=O)c1cccc(Cl)c1 (stereo not drawn)	-5.1	x	x	x	x	x	x
CC1(C)Oc2ccc3ccc(=O)oc3c2/C(=C/Nc2ccc(O)cc2)C1=O	5.0	14.7	5.3	2.3	-75.4	x	x
SMILES	m5-HT2A agonist	OPRM1-OPRD1 ag	HTR5A inv ctr	HTR5A ag	MOR-DOR inv ag	MOR ag counter	HTR2A ag conf
CN1CCc2c(sc(NC(=O)Cc3ccccc3)c2C#N)C1	17.7*	-0.1	16.3	0.0	0.6	0.2	69.2*
CC(C)(C)NC(=O)CN(C(=O)CCC(=O)Nc1nccs1)c1ccc(F)cc1	-0.5	-2.0	1.1	-0.4	10.2	x	x
Cc1ccc(C)c(S(=O)(=O)NNC(=O)c2sc(NS(=O)(=O)c3ccccc3)nc2C)c1	-2.7	-0.5	9.6	5.0	2.8	x	x
Cc1cc(OC(=O)c2cccc(F)c2)c([N+](=O)[O-])c(=O)[nH]1	14.5*	-1.3	-4.1	1.1	6.7	-0.4	-2.9
CC(C)c1ccc(N(CC(=O)NC(C)(C)C)C(=O)CCC(=O)Nc2nccs2)cc1	29.0*	-3.3	12.3	-3.3	15.6	-0.8	-3.2
COc1ccc(NC(=O)C2CC(=O)N(c3ccccc3C)C2)c(OC)c1 (stereo not drawn)	14.8*	-2.7	9.7	-3.4	14.5	-0.6	-3.5
CCN(CC(=O)Nc1c(F)cccc1F)C(=O)c1ccc(OC)c(S(=O)(=O)NC2CCCC2)c1	4.9	x	x	x	x	x	x
CSc1ncnc2c1ncn2CCCN1CCN(Cc2c(C)cc(C)cc2C)CC1	-1.0	x	x	x	x	x	x
CCN(CC)CCNCc1cc(Br)ccc1OCC(=O)NCc1ccccc1	3.3	-0.8	-11.6	4.7	4.2	x	x
O=C(CCCN1C(=O)CSc2ncccc21)N1CCN(Cc2ccccc2)CC1	107.3*	-0.6	-4.5	1.5	3.1	-0.7	-4.6
O=C(Nc1ccc2c(c1)OCCO2)C1c2ccccc2OCC(=O)N1CCc1c[nH]c2ccccc12 (stereo not drawn)	4.5	x	x	x	x	x	x
CCCCNC(=O)C(NC(=O)Cc1cc(OC)cc(OC)c1)C(=O)c1ccccc1 (stereo not drawn)	0.0	x	x	x	x	x	x
N#CC1(Cc2ccccc2Cl)c2ccccc2C=CN1C(=O)c1ccccc1 (stereo not drawn)	18.8*	0.0	-9.0	4.5	0.0	-0.4	-4.5
C=C1CC2C3CC[C@@]4(OCOC45COCO5)[C@@]3(C)C(O)CC2[C@@]2(C)CCC(=O)C=C12 (stereo partly drawn)	14.7*	0.8	-5.4	0.0	-3.5	-0.6	-1.0
COC(=O)[C@H]1C[C@H](OC(=O)Nc2cccs2)[C@@]2(O)CN(S(=O)(=O)c3ccc(C)cc3)CC2[C@H]1C(=O)OC (stereo partly drawn)	13.2	x	x	x	x	x	x
CCOC(=O)c1ccc(NC(=O)CNC(=O)c2ccccc2)cc1	5.4	-0.3	-0.7	-2.3	1.3	x	x
Oc1ccccc1-c1nc2cnccn2c1Nc1ccc2c(c1)OCCO2	-6.4	-1.7	-0.3	5.7	9.9	x	x
Cc1ccc(F)c(S(=O)(=O)NC(=O)C2(C)CCN2C(=O)c2cccc3ccccc23)c1 (stereo not drawn)	-5.2	x	x	x	x	x	x
Cc1cc(NC(=O)CSc2nc(C(C)C)nc3sc(C)c(C)c23)no1	2.1	5.7	-20.9	-5.4	-31.7	x	x
COCCn1cnnc1SCC(=O)Nc1sc2c(c1C#N)CCC2	17.3*	-3.5	5.8	6.8	13.8	-0.6	-0.2
CCOC(=O)[C@H]1[C@H]2COc3ccc(OC)cc3[C@@H]2N2C(=O)[C@H](C)NC(=O)[C@@]12C	20.1*	-2.7	-23.2	3.0	14.5	-0.5	-1.9
